# Laboratory results taken from the supplement of paper PMC9262897, “Low-cost anti-mycobacterial drug discovery using engineered E. coli” (Nature Communications, 2022).
# Structures can show the parent of a compound that is named as a salt. ± gives the standard deviation of the averaged measurements.
# System: E. coli TESEC Mtb Alr
# Test: growth (OD600 after 10 h); higher = more growth (less inhibition)
# Details: arabinose 10000 nM; compound 0.1 mM; raw OD600 reference: median of DMSO wells 0.264, cell-free background 0.041
# Description: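 TESEC Mtb Alr E. coli, or the Alr+ wild-type control, in 384-well plates with Prestwick library compounds at 0.1 mM and 1% DMSO, across arabinose induction levels of 1E3 to 1E7 nM. Growth is read as OD600 after 10 h at 37 °C in triplicate biological replicates.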
row,Compound,growth
1,CN1CCCC(n2nc(Cc3ccc(Cl)cc3)c3ccccc3c2=O)CC1 (stereo not given) [Azelastine HCl],0.172 ± 0.0055
2,COC(=O)Nc1nc2ccc(SC(C)C)cc2[nH]1 [Methiazole],0.271 ± 0.0072
3,CCCCNC(=O)NS(=O)(=O)c1ccc(C)cc1 [Tolbutamide],0.243 ± 0.0065
4,CS(=O)(=O)OCCCCOS(C)(=O)=O [Busulfan],0.272 ± 0.0066
5,Fc1ccc([C@@H]2CCNC[C@H]2COc2ccc3c(c2)OCO3)cc1 [Paroxetine Hydrochloride],0.2021 ± 0.0013
6,CC1(C)O[C@@H]2C[C@H]3[C@@H]4C[C@H](F)C5=CC(=O)C=C[C@]5(C)[C@H]4[C@@H](O)C[C@]3(C)[C@]2(C(=O)CO)O1 [Flunisolide],0.261 ± 0.0019
7,CNCCc1ccccn1 [Betahistine mesylate],0.269 ± 0.0066
8,CC(C(=O)O)c1ccc(C(=O)c2cccs2)cc1 (stereo not given) [Suprofen],0.254 ± 0.008
9,CCCCCCCCNC(C)C(O)c1ccc(SC(C)C)cc1 (stereo not given) [Suloctidil],0.0405 ± 0.00085
10,CCCc1cc(C(N)=S)ccn1 [Prothionamide],0.269 ± 0.013
11,CCC[C@@H]1C[C@@H](C(=O)N[C@@H]([C@H]2O[C@H](SC)[C@H](O)[C@@H](O)[C@H]2O)[C@@H](C)O)N(C)C1 [Lincomycin hydrochloride],0.086 ± 0.003
12,C[C@]12CC[C@@H]3c4ccc(O)cc4C[C@@H](CCCCCCCCC[S+]([O-])CCCC(F)(F)C(F)(F)F)[C@H]3[C@@H]1CC[C@@H]2O (stereo not given in full) [Fulvestrant],0.27 ± 0.009
13,CN(C)CCCSC(=N)N [Dimaprit dihydrochloride],0.267 ± 0.0039
14,CN1CCN(c2c(F)cc3c(=O)c(C(=O)O)cn4c3c2SCC4)CC1 [Rufloxacin],0.03973 ± 0.00031
15,CC(=O)OCC(=O)[C@@]1(OC(C)=O)[C@@H](C)C[C@H]2[C@@H]3C[C@H](F)C4=CC(=O)C=C[C@]4(C)[C@@]3(F)[C@@H](O)C[C@@]21C [Diflorasone Diacetate],0.162 ± 0.0026
16,CS(=O)(=O)c1ccc([C@@H](O)[C@@H](CO)NC(=O)C(Cl)Cl)cc1 [Thiamphenicol],0.0394 ± 0.00036
17,CSc1nc2cc(Cl)c(Oc3cccc(Cl)c3Cl)cc2[nH]1 [Triclabendazole],0.0802 ± 0.002
18,CC(C)(CO)C(O)C(=O)NCCCO (stereo not given) [Panthenol (D)],0.261 ± 0.0092
19,Cc1onc(-c2ccccc2Cl)c1C(=O)N[C@@H]1C(=O)N2[C@@H]1SC(C)(C)[C@@H]2C(=O)O [Cloxacillin sodium salt],0.267 ± 0.005
20,OCCN(CCO)c1nc(N2CCCCC2)c2nc(N(CCO)CCO)nc(N3CCCCC3)c2n1 [Dipyridamole],0.0482 ± 0.0011

row,Compound,growth
1,CN(C)CCN(Cc1ccc(Cl)cc1)c1ccccn1 [Chloropyramine hydrochloride],0.265 ± 0.0041
2,CCCCOC(=O)c1ccc(N)cc1 [Butamben],0.277 ± 0.0069
3,Nc1c(Br)cc(Br)cc1CN[C@H]1CC[C@H](O)CC1 [Ambroxol hydrochloride],0.283 ± 0.0086
4,C[C@]12CC[C@@H]3c4ccc(OS(=O)(=O)O)cc4CC[C@H]3[C@@H]1CCC2=O [Estropipate],0.251 ± 0.0064
5,CC(NCCC(c1ccccc1)c1ccccc1)c1ccccc1 (stereo not given) [Fendiline hydrochloride],0.03877 ± 0.00012
6,C[C@@H]1C[C@H]2[C@@H]3C[C@H](F)C4=CC(=O)C=C[C@]4(C)[C@@]3(F)[C@@H](O)C[C@]2(C)[C@@]1(O)C(=O)COC(=O)C(C)(C)C [Flumethasone pivalate],0.267 ± 0.017
7,COc1cc(C(=O)NC2CCCNC2)cc(OC)c1OC (stereo not given) [Troxipide],0.255 ± 0.0049
8,"COCCc1ccc(OCC(O)CNC(C)C)cc1 (racemic) [Metoprolol-(+,-) (+)-tartrate salt]",0.266 ± 0.014
9,CC(Oc1c(Cl)cccc1Cl)C1=NCCN1 (stereo not given) [Lofexidine],0.259 ± 0.016
10,N#CC(c1ccc(Cl)cc1)c1c(Cl)cc(-n2ncc(=O)[nH]c2=O)cc1Cl (stereo not given) [Diclazuril],0.0402 ± 0.0002
11,Cc1cc(C(C)(C)CC(C)(C)C)ccc1OCCOCC[N+](C)(C)Cc1ccccc1 [Methyl benzethonium chloride],0.0504 ± 0.002
12,CC(=O)CC(c1ccc([N+](=O)[O-])cc1)c1c(O)c2ccccc2oc1=O (stereo not given) [Acenocoumarol],0.2588 ± 0.0011
13,COCC1=C(C(=O)OC(C)OC(=O)OC(C)C)N2C(=O)[C@@H](NC(=O)/C(=N\OC)c3csc(N)n3)[C@H]2SC1 (stereo not given in full) [Cefpodoxime proxetil],0.0588 ± 0.0019
14,CC(=O)OCC(=O)[C@@]12OC(C)(C)O[C@@H]1C[C@H]1[C@@H]3C[C@H](F)C4=CC(=O)C=C[C@]4(C)[C@@]3(F)[C@@H](O)C[C@@]12C [Fluocinonide],0.275 ± 0.01
15,COc1ccc([C@@H]2Sc3ccccc3N(CCN(C)C)C(=O)[C@@H]2OC(C)=O)cc1 [Diltiazem hydrochloride],0.274 ± 0.014
16,CC(=O)N[C@@H](CC(=O)N[C@@H](CCC(=O)O)C(=O)O)C(=O)O [Spaglumic acid],0.284 ± 0.015
17,Cc1ccnc(NS(=O)(=O)c2ccc(N)cc2)n1 [Sulfamerazine],0.229 ± 0.0029
18,N=c1nc(N2CCCCC2)cc(N)n1O [Minoxidil],0.247 ± 0.014
19,COc1ccc2c(c1)c(CC(=O)O)c(C)n2C(=O)c1ccc(Cl)cc1 [Indomethacin],0.2 ± 0.0069
20,CN1CC2c3ccccc3Oc3ccc(Cl)cc3C2C1 (stereo not given) [Asenapine maleate],0.225 ± 0.0073
